The record followed here is PubChem BioAssay (NCATS).

Results filed as inconclusive are left out. Unmarked numbers belong to inactive results. Active and inactive are the calls of the source. The call rests on the fitted dose curve; in most records, active means well fitted cell-killing curve with a large enough effect; inconclusive means small, poorly fitted or top-dose-only effect; inactive means no such curve, though single readings can be large or run the other way.
Potency means the concentration at half of the fitted maximal effect.

The assay is described as follows: qHTS of pediatric cancer cell lines to identify multiple opportunities for drug repurposing: Confirmatory screen for U-2 OS cells (AID 1347122). Further: nearly all actives have a fitted effect of over 65% in size. As to conditions: U-2 OS osteosarcoma cell viability; series mostly up to 45.9 µM; activity change, negative = cytotoxicity: at the top concentration. From the text: Drug repurposing or repositioning has been offered as a strategy for drug development in oncology programs. This approach has special potential for childhood cancers and other rare or orphan diseases, where the expected return on new drug development has been a disincentive to pharmaceuticals.
In this project we exploit the poly-pharmacology of drugs to discover new indications via phenotypic screening of a panel of 19 well-characterized cell lines derived from solid tumors seen in children and adolescents. The goal is to identify approved drugs with previously unrecognized anticancer properties that has the potential to reveal new mechanisms and biological processes involved in carcinogenesis or drug resistance. We employed a titration-based paradigm (quantitative high-throughput screening or qHTS), where all compounds were tested at multiple concentrations for their effect on cell viability. Concentration-response curves (CRCs) were derived directly from the primary screen, and both potency and efficacy values were used to identify compounds with robust bioactivity profiles. We screened the NIH Chemical Genomics Center (NCGC) Pharmaceutical Collection (NPC) and Mechanism Interrogation Plate (MIPE) small molecule collections of approved and investigational compounds against these cell lines; and measured metabolically active cells after 48 hours of compound treatment as a proxy for cell viability.
Assay Submitter: Nathalia J. Martinez, National Center for Advancing Translational Sciences, National Institutes of Health, Rockville, MD, USA; email: natalia.martinez@nih.gov
[1] Shen, M et al. Quantitative high-throughput phenotypic screening of pediatric cancer cell lines identifies multiple opportunities for drug repurposing. Oncotarget 2017 Dec 19;9(4):4758-4772. PMID 29435139.
The cells were obtained from University of North Carolina (UNC), Pediatric Preclinical Testing Program (PPT), and Coriell Institute (CI).
qHTS cell viability assay:
Cells were assayed in growth media at a density of 500-1,000 cells/well. Five microliters of cells were dispensed into 1,536-well, white, solid-bottom, TC-treated plates (Greiner Bio One) using a multidrop dispenser and incubated at 37 degrees C, 5% CO2, under a humidified atmosphere for 5 hours. Twenty-three nanoliters of compounds and controls (neutral control DMSO or positive control bortezomib at final concentration of 2.3 µM) were subsequently transferred by Kalypsys pintool. For primary screens, the MIPE collection was tested at 11-point dilutions (final concentrations range from 0.78 nM to 46 µM) and the NPC collection at 8-point dilutions (final concentrations range from 0.59 nM to 46 µM). Compounds tested in follow-up screens were assayed at 11-point dilutions. Cells were incubated for 48 hours, followed by addition of 3 µL of CellTiter-Glo (Promega). After a 15 min incubation at room temperature, samples were analyzed for luminescence intensity using a ViewLux High-throughput CCD imager equipped with clear filters.
Background: In qHTS, concentration-response curves come from the screen itself.
`O=C(Nc1cn[nH]c1-c1nc2ccc(CN3CCOCC3)cc2[nH]1)NC1CC1`: the “activity change, negative = cytotoxicity” value is 29.7%.

Regarding `COc1cc(Nc2ncc(F)c(Nc3ccc4c(n3)N(COP(=O)(O)O)C(=O)C(C)(C)O4)n2)cc(OC)c1OC`, the Potency is 4.14 µM (active). `Cc1c(NC(=O)OC[C@@H]2COCCN2)cn2ncnc(Nc3ccc4c(cnn4Cc4cccc(F)c4)c3)c12`: the Potency is 20.8 µM (active). Same read-out and setting: then `Cc1ccc(C(N)=O)cc1Nc1nccc(-c2cn(C(C)C)c3cnccc23)n1`, with 15.1 µM (active); and `CC(C)c1cnn2c(NCc3ccccc3)cc(N[C@@H](CO)[C@H](O)CO)nc12`, with 0.465 µM (active). `Cc1cc(C(=O)N2CCN(c3cccc(Cl)c3)CC2)n(-c2ccccc2)n1`: the Potency was 3.29 µM (active).

Regarding `CC1(C)CCC(c2ccc(Cl)cc2)=C(CN2CCN(c3ccc(C(=O)NS(=O)(=O)c4ccc(N[C@H](CCN5CCOCC5)CSc5ccccc5)c(S(=O)(=O)C(F)(F)F)c4)cc3)CC2)C1`, the “activity change, negative = cytotoxicity” value was 22.6%. As to `O=C(NC1CCNCC1)c1[nH]ncc1NC(=O)c1c(Cl)cccc1Cl`, the Potency is 1.85 µM (active). Still for that read-out and setting: then `COC(=O)c1ccc2c(C(=Nc3ccc(N(C)C(=O)CN4CCN(C)CC4)cc3)c3ccccc3)c(O)[nH]c2c1`, with 13.1 µM (active); and `CN(c1ncccc1CNc1nc(Nc2ccc3c(c2)CC(=O)N3)ncc1C(F)(F)F)S(C)(=O)=O`, with 7.37 µM (active); and `CC(C)CC(=O)Nc1n[nH]c2c1CN(C(=O)C1CCN(C)CC1)C2(C)C`, with 16.5 µM (active). Take `NC(=O)Nc1cc(-c2cccc(F)c2)sc1C(=O)N[C@H]1CCCNC1`: the Potency was 1.17 µM (active). Regarding `C=CCn1c(=O)c2cnc(Nc3ccc(N4CCN(C)CC4)cc3)nc2n1-c1cccc(C(C)(C)O)n1`, the Potency was 1.65 µM (active). Consider `Nc1ccccc1NC(=O)c1ccc(CNC(=O)OCc2cccnc2)cc1`, for which the Potency was 0.135 µM (active). In the case of `Cc1cnc(Nc2ccc(F)cc2Cl)nc1-c1c[nH]c(C(=O)N[C@H](CO)c2cccc(Cl)c2)c1`, the Potency was 6.57 µM (active). Take `CN1CC[C@@H](c2c(O)cc(O)c3c(=O)cc(-c4ccccc4Cl)oc23)[C@@H](O)C1`: the Potency is 0.329 µM (active). For the compound `Cc1nc2ccc(CN(C)c3ccc(C(=O)N[C@@H](CCC(=O)O)C(=O)O)s3)cc2c(=O)[nH]1`, the “activity change, negative = cytotoxicity” value is 20.7%. On to `Cn1c(=O)n(-c2ccc(C(C)(C)C#N)cc2)c2c3cc(-c4cnc5ccccc5c4)ccc3ncc21`, for which the Potency is 2.93 µM (active).

On to `C=CC(=O)Nc1cccc(Oc2nc(Nc3ccc(N4CCN(C)CC4)cc3)ncc2Cl)c1`, for which the Potency was 2.61 µM (active). With `Cc1cn2c(-c3cn[nH]c3)cnc2c(Nc2ccc(C(=O)N3CCNCC3)cc2F)n1`, the “activity change, negative = cytotoxicity” value is -24.9%. On to `CC(=O)OCC(=O)[C@@]1(O)[C@H](C)C[C@H]2[C@@H]3C=C(C)C4=Cc5c(cnn5-c5ccccc5)C[C@]4(C)[C@@H]3[C@@H](O)C[C@@]21C`, for which the Potency is 9.27 µM (active). With `Nc1ccccc1NC(=O)c1ccc(CNc2nccc(-c3cccnc3)n2)cc1`, the Potency is 0.414 µM (active). `O=C(C=Cc1cccc(S(=O)(=O)Nc2ccccc2)c1)NO`: the Potency was 2.4 µM (active). For `CC(C)C[C@H](NC(=O)CNC(=O)c1cc(Cl)ccc1Cl)B(O)O`, the Potency was 0.928 µM (active).

As for `CN(C)CCCN=c1c2ccccc2n(C)c2[nH]c(=O)n(C)c(=O)c12`, the “activity change, negative = cytotoxicity” value is -3.9%. Regarding `Nc1cc(C(F)(F)F)c(-c2cc(N3CCOCC3)nc(N3CCOCC3)n2)cn1`, the Potency is 5.22 µM (active).

On to `CC(C)(C)c1cnc(CSc2cnc(NC(=O)C3CCNCC3)s2)o1`, for which the Potency was 1.31 µM (active). In the case of `Cn1c2ccccc2c2c3c(c4c5ccccc5n(CCC#N)c4c21)CNC3=O`, the Potency is 3.69 µM (active). As for `CC(C)(C)c1cc(NC(=O)Nc2ccc(-c3cn4c(n3)sc3cc(OCCN5CCOCC5)ccc34)cc2)no1`, the Potency is 20.8 µM (active). Regarding `COc1ccc(F)c(F)c1C(=O)c1cnc(NC2CCN(S(C)(=O)=O)CC2)nc1N`, the Potency is 3.29 µM (active). As to `Cc1c(Cn2c(C)nc3c(C(=O)O)cc(N4CCOCC4)cc32)cccc1C(F)(F)F`, the Potency is 23.3 µM (active). Regarding `COc1ccc(-c2cc3c(C)nc(N)nc3n(C3CCC(OCCO)CC3)c2=O)cn1` (stereo not given), the “activity change, negative = cytotoxicity” value is 6.79%. Take `COc1cc2nccc(Oc3ccc(NC(=O)C4(C(=O)Nc5ccc(F)cc5)CC4)cc3)c2cc1OC`: the Potency was 23.3 µM (active). With `Cc1ccc(C(=O)Nc2ccc(CN3CCN(C)CC3)c(C(F)(F)F)c2)cc1C#Cc1cnc2cccnn12`, the Potency is 2.93 µM (active).

As to `CC[C@@H]1C(=O)N(C)c2cnc(Nc3ccc(C(=O)NC4CCC(N5CCN(CC6CC6)CC5)CC4)cc3OC)nc2N1C(C)C` (stereo not given in full), the outcome was inactive. For the compound `Cc1cnc(-c2cnc(NCCNc3ccc(C#N)cn3)nc2-c2ccc(Cl)cc2Cl)[nH]1`, the “activity change, negative = cytotoxicity” value was -3.52%. Consider `COc1cc2c(NC3CCN(C(C)C)CC3)nc(C3CCCCC3)nc2cc1OCCCN1CCCC1`, for which the “activity change, negative = cytotoxicity” value is -12%. Take `Cc1ccc(NC(=O)C2(c3ccc4c(c3)OC(F)(F)O4)CC2)nc1-c1cccc(C(=O)O)c1`: the Potency is 9.27 µM (active). Take `Cc1nc(Nc2n[nH]c3c2CN(C(=O)N[C@H](CN(C)C)c2ccccc2)C3(C)C)c2sccc2n1`: the “activity change, negative = cytotoxicity” value was 25.7%. Turning to `CCN1CCN(Cc2ccc(-c3cc4c(N[C@H](C)c5ccccc5)ncnc4[nH]3)cc2)CC1`, the Potency was 12 µM (active).
